The values below come from PubChem BioAssay (NCATS).

A number with no mark means an inactive call. Inconclusive results are not listed. The source made the active and inactive calls. The call rests on the fitted dose curve; in most records, active means well fitted curve in the direction sought with a large enough effect; inconclusive means small, poorly fitted or top-dose-only effect, or another doubt; inactive means no such curve, though single readings can be large; an effect the other way counts as inactive or inconclusive.

Assay [1] can be described thus: Viability counterscreen for agonist of constitutive androstane receptor (CAR) against the NCATS DSHEA and TCM libraries (AID 1794838).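 Further: HepG2 cells with CYP2B6 reporter and hCAR plus 0.75 µM PK11195 antagonist; 0% is about no effect.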 The essentials: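 HepG2-CYP2B6-hCAR cells (2,500/well) treated 24 h at 37C with compounds plus 0.75 uM PK11195; viability read by CellTiter-Fluor fluorescence, Ex/Em 405/540 nm.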
Assay [2] in a line: HepG2 viability counterscreen (readout 2: ATP content) against the NCATS DSHEA and TCM libraries (AID 1794840). Further: 0% is about no effect. The essentials: (§1)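 HepG2 cells, 1,000/well, attached ~4 h, then exposed ~24 h at 37C to substances. Protease activity read by fluorescence of 25 uM GF-AFC (Ex/Em 380/510 nm) after 30 min; ATP then by CellTiter-Glo luminescence.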
A general note: A counterscreen serves to expose hits that act by an unwanted route or on another target.

Assay [3] in a line: HepG2 viability counterscreen (readout 1: protease activity) against the NCATS DSHEA and TCM libraries (AID 1794841).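 Further: cells exposed to compounds for about 24 h before the protease read; 0% is about no effect.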 The essentials: as §1
For assay [4], the target named is Cytochrome P450 2D6 (Homo sapiens) (UniProt P10635). Description: qHTS for inhibitors of CYP2D6 against the NCATS DSHEA and TCM libraries (AID 1919972). Further: on the % scale 0 is the no-effect control and ±100 the full control effect. The essentials: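 Luminescent P450-Glo read-out of CYP2D6 turnover of a luciferin substrate after NADPH-driven reaction of 30-45 min at room temperature. Compounds were first preincubated 15 min with enzyme at titrated concentrations; quinidine was the intraplate control.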
In general terms: qHTS replaces the single test concentration by a dilution series.

The target of assay [5] is Cytochrome P450 1A2 (Homo sapiens) (UniProt P05177). Kind of assay: qHTS for inhibitors of CYPIA2 against the NCATS DSHEA and TCM libraries (AID 1919976).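 Further: light from luciferin formed by CYP1A2 from a pro-luciferin substrate; series mostly up to about 37 µM; on the % scale 0 is the no-effect control and ±100 the full control effect.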 The essentials:
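Human CYP1A2 with pro-luciferin substrate (typically 100 mM KPO4), 15 min preincubation with compound, then 1x NADPH regeneration for 30-45 min at room temperature in the dark. Luciferin quantified by luciferase luminescence; furafylline intraplate control.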

Assay [6] can be described thus: qHTS Counterscreen for compound interference against the NCATS DSHEA and TCM libraries (AID 1919978).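 Further: compounds preincubated with 1 µM D-luciferin or buffer before detection reagent; % of control where 0% means no effect.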 The following applies: firefly luciferase detection reagent interference, luminescence. The essentials:
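Firefly luciferase detection reagent was added after compounds (19.5 nM–39.8 uM final) had been incubated 15 min at room temperature with 1 uM D-luciferin or with 100 mM phosphate buffer alone. Luminescence was read after 30 min at room temperature.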

Assay [7] in a line: Dual reporter qHTS for agonist of Pregnane X Receptor (hPXR) against the NCATS DSHEA and TCM libraries: Fluorescence readout (AID 1920058). Further: 0% is about no effect. The essentials:
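hPXR-Luc HepG2 cells, 2000/well in charcoal-stripped serum, attached 5 h, dosed for ~24 h at 37 °C. Fluorescence read is CellTiter-Fluor viability (Ex/Em 405/540 nm); rifampicin positive, tetraoctyl ammonium bromide (92 µM) cytotoxicity controls.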

Assay [8] in a line: NCATS anti-infectives library activity on HEK293 viability as a counter-qHTS vs the C. elegans viability qHTS (AID 1745854).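 Further: HEK293 cells exposed to compounds for 24 hr before the viability read; on the % scale 0 is the no-effect control and ±100 the full control effect.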 The essentials:
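HEK293 cells (1,500/well) exposed 24 hr at 37C to 1:5 titrations, up to 41.7 uM final; counter-screen to a C. elegans viability qHTS. Viability by CellTiter-Glo luminescence after 10 min at room temperature; digitonin as control.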

Assay [9] has as its target Glutathione peroxidase 1 (Homo sapiens) (UniProt P07203). Kind of assay: Primary qHTS Assay for Inhibitors of Recombinant Selenoprotein Glutathione Peroxidase 1 (GPX1) (AID 1845191). Further: nearly all actives have a fitted effect of over 65% in size. The essentials:
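10 nM GPX1 + cpd, 30 min RT; start w/ 1 mM GSH, 0.5 mM cumene hydroperoxide, 0.5 mM NADPH, 100 nM GR, 0.01% BSA; buffer 50 mM Tris-HCl pH 7.5, 2 mM EDTA, 150 mM NaCl; Fl 340/450, 0 & 15 min.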

In assay [10] the target is Phospholipid hydroperoxide glutathione peroxidase GPX4 (Homo sapiens) (UniProt P36969). Description: Primary qHTS Assay for Inhibitors of Recombinant Selenoprotein Glutathione Peroxidase 4 (GPX4) (AID 1845192). Further: nearly all actives have a fitted effect of over 65% in size. The essentials:
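NADPH consumption, followed by fluorescence at 340/450 nm between 0 and 15 min, reports GPX4 activity via coupled glutathione reductase (100 nM). Enzyme 200 nM was pre-exposed to compound 30 min; 0.5 mM cumene hydroperoxide and 1 mM GSH served as substrates.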

In assay [11] the target is Cytochrome P450 3A4 (Homo sapiens) (UniProt P08684). Description: qHTS for inhibitors of CYP3A4 against the NCATS DSHEA and TCM libraries (AID 1919971).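 Further: on the % scale 0 is the no-effect control and ±100 the full control effect; inhibition lowers luminescence from luciferin made by CYP3A4.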 The essentials: (§2)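 Luminescent P450-Glo format: compounds preincubated 15 min with enzyme and luciferin substrate, reaction run 30-45 min after NADPH regeneration solution. Intraplate controls: ketoconazole for CYP3A4 and CYP2C19, sulfaphenazole for CYP2C9.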

For assay [12], the target named is Cytochrome P450 2C19 (Homo sapiens) (UniProt P33261). Kind of assay: qHTS for inhibitors of CYP2C19 against the NCATS DSHEA and TCM libraries (AID 1919974).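 Further: luminescence from luciferin released by CYP2C19 oxidation of a pro-luciferin substrate.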 Further: potency means the concentration at half of the fitted maximal effect. The essentials:
as §2

The nature of assay [13]: KB-3-1 P-gp reporter qHTS against the NCATS DSHEA and TCM libraries (AID 1919975). Further: 0% is about no effect. The essentials:
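Parental KB-3-1 cells, 500 cells/well, in DMEM with 10% FBS, exposed 72 h at 37 C to compounds in concentration-response. Viability read by CellTiter-Glo luminescence after 30 min at room temperature.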

Assay [14] addresses Rap guanine nucleotide exchange factor 3 (Homo sapiens) (UniProt O95398). Description: Counterscreen qHTS for antagonist of cAMP-regulated guanine nucleotide exchange factor 3 (EPAC1) (AID 1645888).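 Further: fluorescence loss as bound BODIPY-GDP is released from Rap1B; % of control where 0% means no effect.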 The essentials: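 Rap1B-BODIPY-GDP 250 nM + GDP 50 uM; cpds 7-pt, final 9.74 nM–152 uM (activator mode) or from 7.32 nM upwards (inhibitor mode); RT; FI 480/540 nm at 5 and 30 min, then ± cAMP, reread.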

Sequence of Phospholipid hydroperoxide glutathione peroxidase GPX4 (Homo sapiens) (P36969 whole entry, looked up): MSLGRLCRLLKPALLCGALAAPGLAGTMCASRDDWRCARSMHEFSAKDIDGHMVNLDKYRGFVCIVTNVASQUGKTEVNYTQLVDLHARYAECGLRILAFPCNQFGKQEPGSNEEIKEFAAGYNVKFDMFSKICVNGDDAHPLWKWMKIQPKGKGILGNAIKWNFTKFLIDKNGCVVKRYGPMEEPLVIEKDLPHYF
Sequence of Cytochrome P450 2C19 (Homo sapiens) (P33261 whole entry, looked up): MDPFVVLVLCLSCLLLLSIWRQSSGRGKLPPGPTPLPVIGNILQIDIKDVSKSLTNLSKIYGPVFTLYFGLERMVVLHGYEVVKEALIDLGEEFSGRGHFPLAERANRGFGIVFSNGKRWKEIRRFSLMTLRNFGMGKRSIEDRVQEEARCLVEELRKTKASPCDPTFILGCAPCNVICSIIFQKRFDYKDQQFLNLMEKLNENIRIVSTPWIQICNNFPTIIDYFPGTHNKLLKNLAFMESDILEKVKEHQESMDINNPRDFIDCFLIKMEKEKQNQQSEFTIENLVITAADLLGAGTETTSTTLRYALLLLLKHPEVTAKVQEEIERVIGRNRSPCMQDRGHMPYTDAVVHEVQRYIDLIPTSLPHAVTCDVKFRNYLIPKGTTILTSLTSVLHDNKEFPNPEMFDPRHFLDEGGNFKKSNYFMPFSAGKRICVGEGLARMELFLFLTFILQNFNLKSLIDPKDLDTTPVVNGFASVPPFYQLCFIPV
Sequence of Cytochrome P450 1A2 (Homo sapiens) (P05177 whole entry, looked up): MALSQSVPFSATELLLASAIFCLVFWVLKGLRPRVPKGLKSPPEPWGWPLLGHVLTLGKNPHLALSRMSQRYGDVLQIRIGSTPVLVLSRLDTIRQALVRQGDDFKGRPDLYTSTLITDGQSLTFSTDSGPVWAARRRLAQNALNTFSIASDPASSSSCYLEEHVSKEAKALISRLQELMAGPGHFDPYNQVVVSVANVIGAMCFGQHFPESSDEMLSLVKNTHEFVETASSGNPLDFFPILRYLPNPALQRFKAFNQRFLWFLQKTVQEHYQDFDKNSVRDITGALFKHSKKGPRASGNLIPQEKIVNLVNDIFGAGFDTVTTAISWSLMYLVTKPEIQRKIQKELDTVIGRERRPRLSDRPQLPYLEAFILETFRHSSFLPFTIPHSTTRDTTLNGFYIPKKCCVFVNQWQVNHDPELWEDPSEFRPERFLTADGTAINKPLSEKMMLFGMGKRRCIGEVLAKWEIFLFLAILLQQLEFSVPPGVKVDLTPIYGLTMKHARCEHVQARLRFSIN
Sequence of Cytochrome P450 2D6 (Homo sapiens) (P10635 whole entry, looked up): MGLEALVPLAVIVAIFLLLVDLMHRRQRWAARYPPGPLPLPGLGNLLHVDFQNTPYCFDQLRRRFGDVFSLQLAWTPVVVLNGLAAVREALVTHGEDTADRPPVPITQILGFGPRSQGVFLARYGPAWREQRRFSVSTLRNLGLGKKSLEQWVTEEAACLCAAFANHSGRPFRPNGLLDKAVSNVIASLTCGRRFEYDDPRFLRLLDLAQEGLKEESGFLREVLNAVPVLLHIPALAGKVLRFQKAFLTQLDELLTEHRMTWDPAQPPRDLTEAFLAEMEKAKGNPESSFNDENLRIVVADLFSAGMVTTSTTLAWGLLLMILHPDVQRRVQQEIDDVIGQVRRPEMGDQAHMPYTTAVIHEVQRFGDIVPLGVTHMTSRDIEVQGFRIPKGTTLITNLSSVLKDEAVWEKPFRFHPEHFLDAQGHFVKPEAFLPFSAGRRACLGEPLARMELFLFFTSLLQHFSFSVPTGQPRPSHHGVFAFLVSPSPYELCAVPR
Sequence of Cytochrome P450 3A4 (Homo sapiens) (P08684 whole entry, looked up): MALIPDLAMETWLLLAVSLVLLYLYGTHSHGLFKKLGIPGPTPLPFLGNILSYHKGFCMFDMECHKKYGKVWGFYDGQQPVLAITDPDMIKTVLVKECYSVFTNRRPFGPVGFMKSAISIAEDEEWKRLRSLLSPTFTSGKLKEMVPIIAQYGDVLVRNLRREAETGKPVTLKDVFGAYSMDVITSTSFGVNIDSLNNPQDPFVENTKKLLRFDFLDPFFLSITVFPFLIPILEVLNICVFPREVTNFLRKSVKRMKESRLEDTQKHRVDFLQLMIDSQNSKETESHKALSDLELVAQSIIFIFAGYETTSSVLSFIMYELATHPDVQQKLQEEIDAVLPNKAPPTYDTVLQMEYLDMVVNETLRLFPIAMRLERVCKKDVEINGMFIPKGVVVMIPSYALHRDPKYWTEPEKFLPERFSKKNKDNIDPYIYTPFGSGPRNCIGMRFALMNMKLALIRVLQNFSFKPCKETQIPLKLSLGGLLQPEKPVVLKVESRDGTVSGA
Sequence of Glutathione peroxidase 1 (Homo sapiens) (P07203 whole entry, looked up): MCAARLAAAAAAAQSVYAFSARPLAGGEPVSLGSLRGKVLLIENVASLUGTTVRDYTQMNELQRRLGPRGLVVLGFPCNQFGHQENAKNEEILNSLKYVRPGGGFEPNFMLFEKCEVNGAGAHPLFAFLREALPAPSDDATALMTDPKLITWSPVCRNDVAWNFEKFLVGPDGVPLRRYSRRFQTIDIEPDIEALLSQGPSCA
Sequence of Rap guanine nucleotide exchange factor 3 (Homo sapiens) (O95398 whole entry, looked up): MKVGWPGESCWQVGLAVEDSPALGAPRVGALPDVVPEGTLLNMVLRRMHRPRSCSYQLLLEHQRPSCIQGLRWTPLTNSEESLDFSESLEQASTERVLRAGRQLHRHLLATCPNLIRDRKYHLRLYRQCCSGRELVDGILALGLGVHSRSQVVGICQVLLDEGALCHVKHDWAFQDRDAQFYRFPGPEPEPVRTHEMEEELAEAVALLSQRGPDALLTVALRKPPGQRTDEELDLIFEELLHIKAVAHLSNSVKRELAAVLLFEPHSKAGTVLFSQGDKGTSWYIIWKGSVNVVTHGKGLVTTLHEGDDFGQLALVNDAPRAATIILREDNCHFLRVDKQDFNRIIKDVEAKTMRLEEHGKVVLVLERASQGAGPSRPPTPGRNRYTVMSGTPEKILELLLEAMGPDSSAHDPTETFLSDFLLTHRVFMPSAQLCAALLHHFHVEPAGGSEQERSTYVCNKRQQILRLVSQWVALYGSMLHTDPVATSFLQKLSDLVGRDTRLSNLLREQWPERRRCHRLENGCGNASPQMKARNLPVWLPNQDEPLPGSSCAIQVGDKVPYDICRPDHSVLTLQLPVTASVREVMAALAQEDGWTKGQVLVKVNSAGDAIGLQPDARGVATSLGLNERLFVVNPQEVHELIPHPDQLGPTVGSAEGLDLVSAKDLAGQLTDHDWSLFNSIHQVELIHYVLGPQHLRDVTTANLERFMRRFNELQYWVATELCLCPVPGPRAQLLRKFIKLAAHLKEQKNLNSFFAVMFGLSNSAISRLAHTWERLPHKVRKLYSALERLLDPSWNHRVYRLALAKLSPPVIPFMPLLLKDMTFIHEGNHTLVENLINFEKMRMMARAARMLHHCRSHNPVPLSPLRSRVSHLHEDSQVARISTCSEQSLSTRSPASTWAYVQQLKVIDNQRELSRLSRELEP

As for `CC(C)=CCC/C(C)=C/CC/C(C)=C/CC/C(C)=C/CC1=C(C)C(=O)c2ccccc2C1=O`, the outcome in assay [1], in assay [2], in [3], in assay [4] and in assay [7] was inactive. In addition, in [5], the Potency result is “inactive”. For the same compound, in assay [6], the max response is -2.14%.

In the case of `Nc1ccc(N=Nc2ccccc2)c(N)n1`, the compound was called inactive in assay [8]. For the same compound, the Potency result in assay [9] and in assay [10] was “inactive” throughout.

As to `COC1=C(OC)C(=O)C(C/C=C(\C)CC/C=C(\C)CC/C=C(\C)CC/C=C(\C)CC/C=C(\C)CC/C=C(\C)CC/C=C(\C)CC/C=C(\C)CC/C=C(\C)CCC=C(C)C)=C(C)C1=O`, the outcome in assay [1], in assay [2], in assay [3], in [11], in [4] and in assay [13] was inactive. In addition, the compound was classed as inactive in assay [7]. Moreover, the Potency result in assay [9], in assay [10] and in [12] was “inactive” in each case. Further, in assay [6], the max response is 5.89%.

On to `CC[C@H]1OC(=O)[C@H](C)[C@@H](O[C@H]2C[C@@](C)(OC)[C@@H](O)[C@H](C)O2)[C@H](C)[C@@H](O[C@@H]2O[C@H](C)C[C@H](N(C)C)[C@H]2O)[C@](C)(O)C[C@@H](C)CN(C)[C@H](C)[C@@H](O)[C@]1(C)O`, for which the compound was classed as inactive in assay [8]. Moreover, the Potency entry in [9] and in assay [10] was “inactive” throughout.

As to `Nc1nc(=O)n([C@@H]2CS[C@H](CO)O2)cc1F`, the call in [8] was inactive. Also, the Potency result in [9] and in assay [10] was “inactive” in each case.

Regarding `COc1cc(NCCCC(C)N)c2ncccc2c1` (centres undefined), in assay [14], the outcome was inactive.

Regarding `O=C(O)/C=C/c1ccccc1`, the result in assay [2], in assay [3], in [11], in assay [4], in assay [13] and in assay [7] was inactive. Also, the Potency result in [10], in [12] and in assay [5] was “inactive” throughout. Moreover, the max response in [6] is -1.31%.

For `C=C1CC[C@H](O)C/C1=C\C=C1/CCC[C@]2(C)[C@@H]([C@H](C)CCCC(C)C)CC[C@@H]12`, the result in assay [1], in assay [2], in assay [3], in assay [13] and in assay [7] was inactive. In addition, the Potency result in assay [9], in assay [10] and in assay [5] was “inactive” in each case. Further, in assay [12], the Potency was 25.1 µM (active). Further, the max response in assay [6] is 0.0382%.

On to `CC/C=C\C/C=C\C/C=C\C/C=C\C/C=C\CCCC(=O)O`, for which the compound was called inactive in assay [1], in assay [2], in assay [3], in [11], in assay [4] and in assay [13]. Further, in [7], the result was inactive. The Potency result in assay [9], in [12] and in assay [5] was “inactive” in each case. The max response in assay [6] was 0.593%.
